Pf Dd2 inh: qHTS Primary assay for Inhibitors of Plasmodium falciparum Dd2 growth in vitro; P. falciparum Dd2 growth, SYBR Green, 72 h; Potency, µM (top dose mostly 28.9 µM), for inactives: at the top dose activity, negative = inhibition, actives largely listed as inhibitors; 120,000 compounds, 4.3% hits; AID 1347417, 2020; active = well fitted inhibition curve with a large enough effect;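 also: plate controls were DMSO vehicle for no effect and reference drug for full effect; nearly all actives have a fitted effect of over 65% in size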
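Infected erythrocytes (Dd2, 0.3% parasitemia, 2.5% hematocrit final) are added to compound in RPMI-1640/Albumax II medium, grown 72 h at 37C in low oxygen, then lysed with saponin/Triton-X containing SYBR Green and read by fluorescence.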
An asterisk follows results filed as active; i = inactive; [ ] = remark or other dose. Only a selection was taken, and hits are over-represented in it overall. Potency is read from the fitted curve at half-maximal effect.

SMILES	Pf Dd2 inh
O=C(Cc1ccccc1)NCC(=O)N1CCCCCNC(=O)CC1c1ccccc1 (configuration not stated)	3%
COCCNc1ccc(-c2nc(-c3ccco3)no2)cc1[N+](=O)[O-]	-21%
COCc1cc(CNC(=O)c2ccc(C3CCNC3)cc2)[nH]n1 (configuration not stated)	7%
CCC(=O)Nc1cc(C(=O)NCc2ccc(N3CCN(C)CC3)cc2)c2ccc(C)nc2c1	10µM*
CC(=O)Nc1ccc(CN2CCCC3(CC(c4ccccn4)=NO3)C2)cc1 (configuration not stated)	3%
COc1ccc(-c2nc3scc(CCNS(=O)(=O)c4ccccc4F)n3n2)cc1	-11%
O=C1CO[C@H]2CN(Cc3ncc[nH]3)C[C@H]2N1Cc1cccnc1	13%[44.1 µM]
Cc1cccc(C2C=C(c3ccc(C)c(C)c3)Nc3nnnn32)c1 (configuration not stated)	11µM*
CCN1CCN(C(=O)C2CCCN(Cc3cccnc3)CCC(=O)NCC2)CC1 (configuration not stated)	9%
COc1ccc2[nH]c(C(=O)NCC(=O)N3CCCCCCNC(=O)CC3c3ccccc3)cc2c1 (configuration not stated)	5µM*
Cc1ccc(-n2c(C3CCN(C(=O)c4n[nH]c5c4CCCC5)CC3)n[nH]c2=O)cc1	i
O=C(NCc1ccc2c(c1)CCN2C(=O)c1ccc(F)cc1)c1c(F)cccc1F	8%
COc1ccc(CNC(=O)C(=O)Nc2cc(Cl)ccc2OC)cc1	i
COc1ccc(CCN(C)Cc2nc(-c3ccccn3)no2)cc1OC	i
Cc1ccc(C(=O)N2CCC3(CC2)CC(c2ccccc2)C(=O)N3C)cc1 (configuration not stated)	-21%
C=C[C@H]1CN2CC[C@H]1C[C@@H]2CNC(=O)COCC(=O)O	-5%[44.1 µM]
COC1CCN(c2ccc3nnc(-c4ccccn4)n3n2)CC1	-11%[44.1 µM]
N#Cc1cccc(C(=O)NCC(=O)N2CCCCCCNC(=O)CC2c2ccccc2)c1 (configuration not stated)	-23%
COc1ccccc1-c1nc(C(=O)NC2CC2)n2ccncc12	-19%[44.1 µM]
Cc1ccc(S(=O)(=O)c2nnn3c2nc(N2CCC(C)CC2)c2cc(Cl)ccc23)cc1C	11µM*
O=C(Cn1ccn2nc(-c3ccc(F)cc3)c(CO)c2c1=O)Nc1ccc(F)c(F)c1	i
CC(C)N1C[C@@H]2C[C@H]1C(=O)N(CC1CC1)c1ccccc1O2	11µM*
O=C(c1cscn1)N1CC[C@@H]2[C@@H](CCC(=O)N2CCCn2ccnc2)C1	-6%
c1cc(-c2cc(-c3ccncc3)c3cncn3c2)c2[nH]ncc2c1	i
Cc1ccc(S(=O)(=O)N2CCCC(CCC(=O)N3CCOCC3)C2)cc1 (configuration not stated)	-3%
SMILES	Pf Dd2 inh
FC(F)Oc1ccccc1CN(CC1CCN(C2CCCC2)CC1)CC1CCCO1 (configuration not stated)	7.1µM*
Cn1ncc(N2CCC(CNC(=O)C3(c4ccccc4)CCCC3)C2)cc1=O (configuration not stated)	-12%
O=C(Nc1ccc(Oc2ccccc2)cc1)N[C@H]1CO[C@H]2[C@@H]1OC[C@H]2OC(=O)Nc1cccc2ccccc12	i
COc1cc(CN2C[C@@H]3C(=O)N(C)C(=O)[C@@H]3C2)cc(OC)c1	23%
COc1ccc(-c2cc3c(ccn3C(C)C)c(C(=O)NCc3c(C)cc(C)[nH]c3=O)n2)cn1	6.3µM*
CC1CCCN(c2ncnc3c2CN(c2ccccc2F)C(=O)CN3C)C1 (configuration not stated)	-11%
COc1ccc(N=C2S[C@H]3[C@H]([C@@H](O)[C@H](O)C[C@@H]3C(N)=O)N2Cc2ccc(-c3ccccn3)cc2)cc1	-23%
c1c[nH]c(-c2nc3ncccc3[nH]2)c1	-1%[44.1 µM]
CCn1cc(S(=O)(=O)c2cc(C)cc(C)c2)c(=O)c2cc(F)c(N3CCC(C)CC3)cc21	i
Cc1noc(C)c1S(=O)(=O)N1CCc2nnc(C3CC3)n2CC1	3%
COc1ccc(-n2c(/C=C\c3ccccc3F)nc3ccccc3c2=O)cc1OC	i
CNS(=O)(=O)CCNc1nccc(-c2cc(C(=O)O)ccn2)n1	9%
Cc1ccc(Cn2c(SCc3ccc(C(=O)NC4CCCCC4)cc3)nc3ccncc32)cc1	11µM*
CCc1nc2c(c(-c3ccc(Cl)cc3)n1)CN(Cc1cccc(F)c1)CC2	10µM*
COC1CN(C2CCN(C(=O)NC(C)C)CC2)C12CCOCC2 (configuration not stated)	-12%
O=C(c1cccnc1)N1CC[C@H]2COC(=O)N2c2cc(F)ccc2C1	-11%[44.1 µM]

Assay outcomes (PubChem BioAssay)
